# Data from ChEMBL document CHEMBL1961873, “Compounds: GSK PKIS; Assays: Nanosyn kinase panel” (2012).
# Biological target: Glycogen synthase kinase-3 beta (Homo sapiens) (UniProt P49841)
# Details: at 0.1 µM
# Glycogen synthase kinase-3 beta (Homo sapiens), sequence (P49841 whole entry, looked up): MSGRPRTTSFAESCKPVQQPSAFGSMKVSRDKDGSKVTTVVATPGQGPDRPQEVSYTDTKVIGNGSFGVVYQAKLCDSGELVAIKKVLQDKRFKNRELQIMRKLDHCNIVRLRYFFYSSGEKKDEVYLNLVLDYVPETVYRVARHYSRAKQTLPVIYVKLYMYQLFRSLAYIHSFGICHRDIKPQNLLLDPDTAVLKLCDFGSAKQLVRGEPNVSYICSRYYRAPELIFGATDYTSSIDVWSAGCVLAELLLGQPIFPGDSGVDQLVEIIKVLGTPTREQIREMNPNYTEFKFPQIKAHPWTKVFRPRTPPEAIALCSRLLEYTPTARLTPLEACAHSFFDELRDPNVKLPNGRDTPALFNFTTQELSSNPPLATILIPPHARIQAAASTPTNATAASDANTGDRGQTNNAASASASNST
row,SMILES,inhibition [%]
1,CS(=O)(=O)CCNCc1cc(-c2cc3c(Nc4ccc(OCc5cccc(F)c5)c(Cl)c4)ncnc3s2)cs1,1.53
2,CCC(=O)Nc1ccc(C)c(-c2ccc(C(=O)NCC3CC3)cc2)c1,0.54
3,COc1cc(Nc2ncc3c(C)nc(-c4cccc(C(F)(F)F)c4)n3n2)cc(OC)c1OC,4.09
4,Fc1ccc(-c2nc3n(c2-c2ccncc2)CCS3)cc1,-1.43
5,NC(=O)c1cc(-c2ccncc2)cc(-c2ccccc2)c1N,2.53
6,CCc1nccc2c1nc(-c1nonc1N)n2CC,2.74
7,CN(C)c1ccc2c(c1)/C(=C/Nc1ccc(S(N)(=O)=O)cc1)C(=O)N2,6.03
8,CS(=O)(=O)CCNCc1ccc(-c2ccc3ncnc(Nc4ccc(OCc5ccccc5)c(Br)c4)c3c2)o1,-1.65
9,Cc1nnc(-c2ccc(C)c(-c3ccc(C(=O)NCc4ccc(Cl)cc4)cc3)c2)o1,-0.31
10,Cc1ccc(C(=O)NC2CCC2)cc1-c1ccc(C(=O)NCC2CC2)cc1,0.28
11,Clc1ccc(CNc2nccc(-c3cnn4ncccc34)n2)cc1,2.82
12,c1ccc(-c2n[nH]cc2-c2ccnc(-c3ccc(OCCN4CCOCC4)cc3)c2)nc1,4.18
13,CCS(=O)(=O)c1ccc(OC)c(Nc2ncc(-c3cccc(-c4ccccc4F)c3)o2)c1,1.65
14,COc1cc2ncn(-c3cc(OCc4cccs4)c(C(N)=O)s3)c2cc1OC,0.55
15,O=C1Nc2ccccc2/C1=C/Nc1ccc(-n2cncn2)cc1,15.3
16,C/C(Nc1ccc(S(N)(=O)=O)cc1)=C1/C(=O)Nc2ccccc21,1.17
17,CCc1cccc(CC)c1/C=C/c1cncc(C(=O)NC)c1,2.21

row,SMILES,inhibition [%]
1,NC(=O)c1cc(-c2ccc(F)cc2)cc(-c2ccncc2)c1N,0.05
2,O=C(NCC1CC1)c1ccc(-c2cccc(C(=O)NC3CC3)c2)cc1,1.32
3,COc1ccc2ncn(-c3cc(O[C@H](C)c4ccccc4Cl)c(C(N)=O)s3)c2c1,-1.37
4,O=C1Nc2ccc(I)cc2C1=Cc1cc(Br)c(O)c(Br)c1,0.29
5,Fc1ccc(-c2ncn(CCCN3CCOCC3)c2-c2ccncc2)cc1,-0.54
6,COc1ccc2cc(-c3c(-c4ccncc4)nc(-c4ccc([S+](C)[O-])cc4C)n3C)ccc2c1 (stereo not drawn),5.99
7,COC(=O)Nc1nc2ccc(Sc3ccc(NC(=O)Nc4cc(C(F)(F)F)ccc4F)cc3)cc2[nH]1,2.16
8,CN(C)CCCNc1nccc(-c2c(-c3ccc(F)cc3)nn3cc(C(F)(F)F)ccc23)n1,3.14
9,CCS(=O)(=O)c1ccc(OC)c(Nc2ncc(-c3ccccc3Cl)o2)c1,1.56
10,Fc1ccc(-c2c(-c3ccncc3)nc3n2CCS3)cc1,-2.25
11,CCN(CC)Cc1ccc(Nc2nccc(-c3cnn4ncccc34)n2)cc1,18
12,COc1cc2ncn(-c3cc(OCCc4ccccc4)c(C(N)=O)s3)c2cc1OC,0.44
13,Cc1ccc(NC(=O)c2ccoc2)cc1-c1ccc(C(=O)NCC2CC2)cc1,6.09
14,NS(=O)(=O)c1ccc(N/N=C2\C(=O)Nc3ccc(C(=O)NCCCn4ccnc4)cc32)cc1,39.7
15,NCc1ccc(-n2c(-c3nonc3N)nc3cnccc32)cc1,18.1
16,COc1cccc(-n2cnc3c(N/N=C/c4ccncc4)ncnc32)c1,3.02
17,C[C@@H](Oc1cc(-n2cnc3ccc(OC4CCN(C)CC4)cc32)sc1C(N)=O)c1ccccc1Cl,-1.76

# Biological target: Glycogen synthase kinase-3 beta (Homo sapiens) (UniProt P49841)
# Details: at 1 µM
row,SMILES,inhibition [%]
1,CS(=O)(=O)CCNCc1cc(-c2cc3c(Nc4ccc(OCc5cccc(F)c5)c(Cl)c4)ncnc3s2)cs1,1.78
2,CCC(=O)Nc1ccc(C)c(-c2ccc(C(=O)NCC3CC3)cc2)c1,2.31
3,COc1cc(Nc2ncc3c(C)nc(-c4cccc(C(F)(F)F)c4)n3n2)cc(OC)c1OC,28.1
4,Fc1ccc(-c2nc3n(c2-c2ccncc2)CCS3)cc1,7.8
5,NC(=O)c1cc(-c2ccncc2)cc(-c2ccccc2)c1N,9.17
6,CCc1nccc2c1nc(-c1nonc1N)n2CC,8.38
7,CN(C)c1ccc2c(c1)/C(=C/Nc1ccc(S(N)(=O)=O)cc1)C(=O)N2,24.2
8,CS(=O)(=O)CCNCc1ccc(-c2ccc3ncnc(Nc4ccc(OCc5ccccc5)c(Br)c4)c3c2)o1,-1.69
9,Cc1nnc(-c2ccc(C)c(-c3ccc(C(=O)NCc4ccc(Cl)cc4)cc3)c2)o1,4.25
10,Cc1ccc(C(=O)NC2CCC2)cc1-c1ccc(C(=O)NCC2CC2)cc1,3.43
11,Clc1ccc(CNc2nccc(-c3cnn4ncccc34)n2)cc1,11.6
12,c1ccc(-c2n[nH]cc2-c2ccnc(-c3ccc(OCCN4CCOCC4)cc3)c2)nc1,5.85
13,CCS(=O)(=O)c1ccc(OC)c(Nc2ncc(-c3cccc(-c4ccccc4F)c3)o2)c1,7.6
14,COc1cc2ncn(-c3cc(OCc4cccs4)c(C(N)=O)s3)c2cc1OC,7.28
15,O=C1Nc2ccccc2/C1=C/Nc1ccc(-n2cncn2)cc1,25.4
16,C/C(Nc1ccc(S(N)(=O)=O)cc1)=C1/C(=O)Nc2ccccc21,9.04
17,CCc1cccc(CC)c1/C=C/c1cncc(C(=O)NC)c1,7.96

row,SMILES,inhibition [%]
1,NC(=O)c1cc(-c2ccc(F)cc2)cc(-c2ccncc2)c1N,1.12
2,O=C(NCC1CC1)c1ccc(-c2cccc(C(=O)NC3CC3)c2)cc1,0.48
3,COc1ccc2ncn(-c3cc(O[C@H](C)c4ccccc4Cl)c(C(N)=O)s3)c2c1,-0.28
4,O=C1Nc2ccc(I)cc2C1=Cc1cc(Br)c(O)c(Br)c1,5.98
5,Fc1ccc(-c2ncn(CCCN3CCOCC3)c2-c2ccncc2)cc1,1.01
6,COc1ccc2cc(-c3c(-c4ccncc4)nc(-c4ccc([S+](C)[O-])cc4C)n3C)ccc2c1 (stereo not drawn),14.7
7,COC(=O)Nc1nc2ccc(Sc3ccc(NC(=O)Nc4cc(C(F)(F)F)ccc4F)cc3)cc2[nH]1,1.89
8,CN(C)CCCNc1nccc(-c2c(-c3ccc(F)cc3)nn3cc(C(F)(F)F)ccc23)n1,7.7
9,CCS(=O)(=O)c1ccc(OC)c(Nc2ncc(-c3ccccc3Cl)o2)c1,1.12
10,Fc1ccc(-c2c(-c3ccncc3)nc3n2CCS3)cc1,3.12
11,CCN(CC)Cc1ccc(Nc2nccc(-c3cnn4ncccc34)n2)cc1,62.3
12,COc1cc2ncn(-c3cc(OCCc4ccccc4)c(C(N)=O)s3)c2cc1OC,0.1
13,Cc1ccc(NC(=O)c2ccoc2)cc1-c1ccc(C(=O)NCC2CC2)cc1,-0.68
14,NS(=O)(=O)c1ccc(N/N=C2\C(=O)Nc3ccc(C(=O)NCCCn4ccnc4)cc32)cc1,77.7
15,NCc1ccc(-n2c(-c3nonc3N)nc3cnccc32)cc1,60.1
16,COc1cccc(-n2cnc3c(N/N=C/c4ccncc4)ncnc32)c1,32.4
17,C[C@@H](Oc1cc(-n2cnc3ccc(OC4CCN(C)CC4)cc32)sc1C(N)=O)c1ccccc1Cl,-0.12
